“And” between values parts separate entries of the source, which are not always exact repeats. Equal values may be shown once. Some compounds were tested as several samples or in several runs, with calls that do not always agree. The source made the active and inactive calls. The calls were made as follows: active = hit-call score of the fitted dose curve at least 0.9, where 1 is the maximum; inactive = score below 0.9.
Key:
Conditions in all cases: mRNA level, 48 h; actives raise or lower the signal
[1] = read-out: Cytochrome P450 3A7 (Homo sapiens) (UniProt P24462); test: LTEA_HepaRG_CYP3A7: Life Technologies and Expression Analysis (LTEA) Assay for CYP3A7 using HepaRG (AID 2283492)
In short: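 qRT-PCR of CYP3A7 in HepaRG lysates after 48 h treatment; concentration-response (8 points, max 100 uM) analysed bidirectionally relative to 0.5% DMSO controls.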

[2] = read-out: CYP3A5 (gene 1577); test: LTEA_HepaRG_CYP3A5: Life Technologies and Expression Analysis (LTEA) Assay for CYP3A5 using HepaRG (AID 2283493)
In short: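 mRNA levels were quantified by qRT-PCR on Fluidigm arrays and normalized to three housekeeping genes. Differentiated HepaRG cells received 48 h exposure (top 100 uM, half-log steps, 0.5% DMSO vehicle, duplicate); bidirectional fitting versus DMSO.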

[3] = read-out: Fatty Acid-Binding Protein 1 (FABP1), FABP1 (gene 2168); test: LTEA_HepaRG_FABP1: Life Technologies and Expression Analysis (LTEA) Assay for Fatty Acid-Binding Protein 1 (FABP1) using HepaRG (AID 2283494)
In short: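 FABP1 expression by TaqMan qRT-PCR, normalised to three housekeeping genes, in HepaRG cells after 48 h chemical treatment. Eight-point half-log series topping at 100 uM in 0.5% DMSO, duplicates; gain or loss fitted relative to vehicle.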

[4] = read-out: Cytochrome P450 4A22 (Homo sapiens) (UniProt Q5TCH4); test: LTEA_HepaRG_CYP4A22: Life Technologies and Expression Analysis (LTEA) Assay for Cytochrome P450 4A22 (CYP4A22) using HepaRG (AID 2283495)
In short: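 Concentration-response (8 points, max 100 uM, 0.5% DMSO) in human HepaRG liver cells after 48 h exposure. CYP4A22 mRNA by TaqMan qRT-PCR with housekeeping-gene normalization.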

[5] = read-out: Cytochrome P450 7A1 (Homo sapiens) (UniProt P22680); test: LTEA_HepaRG_CYP7A1: Life Technologies and Expression Analysis (LTEA) Assay for Cytochrome P450 7A1 (CYP7A1) using HepaRG (AID 2283496)
In short: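 HepaRG, 48 h exposure, 8-pt half-log series from 100 uM, 0.5% DMSO vehicle, duplicates. Readout: TaqMan qRT-PCR mRNA vs three housekeeping genes; bidirectional curve fit against DMSO baseline.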

[6] = read-out: Glutathione S-Transferase (GSTA2), GSTA2 (gene 2939); test: LTEA_HepaRG_GSTA2: Life Technologies and Expression Analysis (LTEA) Assay for Glutathione S-Transferase (GSTA2) using HepaRG (AID 2283497)
In short: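 GSTA2 transcript levels came from Fluidigm TaqMan qRT-PCR normalized to three housekeeping genes, fitted in both directions against DMSO. HepaRG cultures received chemicals for 48 h in serum-free induction medium (0.5% DMSO), 8 half-log concentrations up to 100 uM, duplicate.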

[7] = read-out: Glutamate-cysteine ligase catalytic (GCLC), GCLC (gene 2729); test: LTEA_HepaRG_GCLC: Life Technologies and Expression Analysis (LTEA) Assay for Glutamate-cysteine ligase catalytic (GCLC) using HepaRG (AID 2283498)
In short: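 Expression by TaqMan qRT-PCR, normalized to three housekeeping genes (ACTB, GAPDH, POLR2A), with up- or down-regulation fitted against DMSO. HepaRG cells dosed in duplicate for 48 h with 8 half-log concentrations up to 100 uM, vehicle 0.5% DMSO.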

[8] = read-out: growth arrest and DNA damage 45 (GADD45G), GADD45G (gene 10912); test: LTEA_HepaRG_GADD45G: Life Technologies and Expression Analysis (LTEA) Assay for growth arrest and DNA damage 45 (GADD45G) using HepaRG (AID 2283499)
In short: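 Concentration-response in HepaRG: 48 h dosing, 0.5% DMSO, highest level 100 uM. GADD45G expression by qRT-PCR, normalised to endogenous controls; bidirectional fit to DMSO.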

[9] = read-out: Glutamate-cysteine ligase regulatory (GCLM), GCLM (gene 2730); test: LTEA_HepaRG_GCLM: Life Technologies and Expression Analysis (LTEA) Assay for Glutamate-cysteine ligase regulatory (GCLM) using HepaRG (AID 2283500)
In short: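 GCLM expression quantified by qRT-PCR, normalized to three housekeeping genes, after 48 h chemical treatment of HepaRG cells in duplicate at 8 concentrations (top 100 uM, half-log steps, 0.5% DMSO). Changes fitted both directions against vehicle.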

[10] = read-out: Ezrin (EZR), EZR (gene 7430); test: LTEA_HepaRG_EZR: Life Technologies and Expression Analysis (LTEA) Assay for Ezrin (EZR) using HepaRG (AID 2283491)
In short: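 EZR transcript levels came from Fluidigm qRT-PCR and were normalized to three housekeeping genes after 48 h chemical exposure of HepaRG cells. Dosing used an 8-point half-log series with a 100 uM top concentration in 0.5% DMSO, tested in duplicate; both directions were fitted versus vehicle.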

Measured: AC50

Chain of Cytochrome P450 3A7 (Homo sapiens) (P24462 whole entry, looked up): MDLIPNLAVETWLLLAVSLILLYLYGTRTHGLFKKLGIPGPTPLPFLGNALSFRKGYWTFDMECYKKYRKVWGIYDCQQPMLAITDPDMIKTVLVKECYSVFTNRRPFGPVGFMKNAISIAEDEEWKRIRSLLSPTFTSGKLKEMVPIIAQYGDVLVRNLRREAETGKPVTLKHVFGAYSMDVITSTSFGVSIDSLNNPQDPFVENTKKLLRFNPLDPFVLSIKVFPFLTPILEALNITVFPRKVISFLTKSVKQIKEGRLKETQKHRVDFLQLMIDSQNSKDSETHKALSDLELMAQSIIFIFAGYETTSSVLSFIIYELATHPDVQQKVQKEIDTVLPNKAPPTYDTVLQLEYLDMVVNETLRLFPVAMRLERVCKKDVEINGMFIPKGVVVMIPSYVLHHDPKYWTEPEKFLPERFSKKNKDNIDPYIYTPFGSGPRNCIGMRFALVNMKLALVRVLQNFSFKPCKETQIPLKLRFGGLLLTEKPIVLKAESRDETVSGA

OCCOc1ccccc1
not listed: [10]
inactive: all other assays above

O=C1c2ccccc2C(=O)N1SC(Cl)(Cl)Cl
not listed: [10]
inactive: all other assays above

Oc1ccc(Cl)cc1Cc1ccccc1
active: [2] 50.5 µM | [3] 50.5 µM | [4] 91.8 µM | [5] 76.1 µM | [6] 80.5 µM and 92.2 µM
inactive: [1] | [2] | [3] | [4] | [5] | [6] | [7] | [8] | [9]

CCC(C)(C)C(=O)OC1=C(c2ccc(Cl)cc2Cl)C(=O)OC12CCCCC2
active: [1] 25.5 µM
inactive: all other assays above

O=C(O)C(F)(F)C(F)(F)C(F)(F)C(F)(F)C(F)(F)C(F)(F)C(F)(F)F
active: [1] 22.1 µM and 9.92 µM | [3] 11 µM and 8 µM | [4] 6.42 µM and 5.96 µM
not listed: [10]
inactive: all other assays above

Oc1cc(Cl)ccc1Oc1ccc(Cl)cc1Cl
active: [2] 51 µM | [3] 88.9 µM | [4] 51 µM and 76.4 µM | [5] 72.8 µM | [6] 83.7 µM | [8] 51 µM | [9] 89.6 µM
inactive: [1] | [2] | [3] | [4] | [5] | [6] | [7] | [8] | [9]

ClC1C(Cl)C(Cl)C(Cl)C(Cl)C1Cl (centres undefined)
inactive: [1] | [2] | [3] | [5] | [6] | [7] | [8] | [9]
active: [3] 6.88 µM | [4] 9.67 µM and 8.27 µM | [5] 3.88 µM | [8] 0.488 µM

CC(C)(C)C(O)/C(=C\c1ccc(Cl)cc1Cl)n1cncn1 (centres undefined)
active: [10] 86.6 µM | [3] 30.5 µM | [4] 21.1 µM | [5] 32.6 µM | [6] 27.3 µM | [7] 81.5 µM | [8] 29.5 µM
inactive: [1] | [2] | [9]

COP(=S)(OC)Oc1ccc([N+](=O)[O-])cc1
not listed: [10]
inactive: all other assays above

CCC(C)Nc1c([N+](=O)[O-])cc(C(C)(C)C)cc1[N+](=O)[O-] (centres undefined)
active: [3] 50 µM | [4] 38.7 µM | [5] 34.4 µM
not listed: [10]
inactive: all other assays above

O=C(Nc1ccccc1)Nc1cnns1
active: [1] 50 µM | [3] 65.5 µM | [4] 73.5 µM | [5] 50 µM | [6] 65.3 µM | [9] 80.3 µM
inactive: [2] | [7] | [8]

O=S1OCC2C(CO1)C1(Cl)C(Cl)=C(Cl)C2(Cl)C1(Cl)Cl (centres undefined)
inactive: [2] | [7]
active: [1] 50 µM | [3] 43.6 µM | [4] 60.4 µM | [5] 40.4 µM | [6] 79.7 µM | [8] 88.6 µM | [9] 50 µM

O=C(O)COc1ccc(Cl)cc1Cl
active: [1] 27.7 µM
not listed: [10]
inactive: all other assays above

CCN(CC)C(=O)SCc1ccc(Cl)cc1
active: [3] 15.4 µM
not listed: [10]
inactive: all other assays above

CC(C)N(C(=O)COc1nnc(C(F)(F)F)s1)c1ccc(F)cc1
active: [3] 23 µM | [5] 24.7 µM | [6] 50 µM
not listed: [10]
inactive: all other assays above

C[C@H]1[C@H](c2ccc(Cl)cc2)SC(=O)N1C(=O)NC1CCCCC1
inactive: [2]
active: [10] 77.9 µM | [1] 61.6 µM | [3] 55.8 µM | [4] 47.1 µM | [5] 78.9 µM | [6] 79.3 µM | [7] 67.4 µM | [8] 72.9 µM | [9] 73.5 µM

COc1nn(CSP(=S)(OC)OC)c(=O)s1
inactive: all assays above

CCCN(CCC)c1c([N+](=O)[O-])cc(C(F)(F)F)cc1[N+](=O)[O-]
inactive: all assays above

CCOCN(C(=O)CCl)c1c(C)cccc1CC
inactive: [2] | [7] | [9]
active: [1] 86.2 µM | [3] 87.7 µM | [4] 92.5 µM | [5] 84.6 µM | [6] 83.4 µM | [8] 77.9 µM

CNC(=O)/C=C(\C)OP(=O)(OC)OC
not listed: [10]
inactive: all other assays above

CC[C@H](C)[C@H]1O[C@]2(C=C[C@@H]1C)C[C@@H]1C[C@@H](C/C=C(\C)[C@@H](O[C@H]3C[C@H](OC)[C@@H](O[C@H]4C[C@H](OC)[C@@H](O)[C@H](C)O4)[C@H](C)O3)[C@@H](C)/C=C/C=C3\CO[C@@H]4[C@H](O)C(C)=C[C@@H](C(=O)O1)[C@]34O)O2 (tested in a mixture with another compound)
inactive: [1] | [8]
active: [2] 6 µM | [3] 8.68 µM | [4] 10.2 µM | [5] 15 µM | [6] 7.88 µM | [7] 7.09 µM | [9] 7.66 µM

— PubChem BioAssay (EPA / NIEHS)
